LDHA block: qHTS assay for inhibitors of human lactate dehydrogenase | L-lactate dehydrogenase A chain (Homo sapiens), P00338 | purified LDHA, NADH/diaphorase-resazurin fluorescence; hits give low values | activity change, % (values are at about 110 or 230 µM) | actives 0.15% (n = 480,000) | AID 1347041, 2019; in the data active = activity change below about -30%; inconclusive = mostly about -25% to -30%;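 note: plate controls were DMSO wells for no effect and wells without enzyme for full effect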
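Human LDH5 at 2 nM final in Tris HCl pH 7.4 with 0.06 mM NADH and 0.2 mM pyruvate, reacted 5 minutes at room temperature. Remaining NADH coupled via diaphorase/resazurin; resorufin fluorescence read at 0 and 20 minutes, normalized to enzyme-free and DMSO wells.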
RORg inh: qHTS for inhibitors of ROR gamma transcriptional activity | actives 5.4% (n = 310,000) | Drosophila S2 Gal4-RORgamma UAS-luciferase reporter, 20 h | Potency, µM (titrated, usually from 53.6 µM), inactives show at the top dose activity change, negative = inhibition, hits mostly inhibitors; note: potency is the fitted concentration of half-maximal effect; nearly all actives have a fitted effect of over 60% in size
Target sequence (P51450 whole entry, looked up, the tested form may be a part): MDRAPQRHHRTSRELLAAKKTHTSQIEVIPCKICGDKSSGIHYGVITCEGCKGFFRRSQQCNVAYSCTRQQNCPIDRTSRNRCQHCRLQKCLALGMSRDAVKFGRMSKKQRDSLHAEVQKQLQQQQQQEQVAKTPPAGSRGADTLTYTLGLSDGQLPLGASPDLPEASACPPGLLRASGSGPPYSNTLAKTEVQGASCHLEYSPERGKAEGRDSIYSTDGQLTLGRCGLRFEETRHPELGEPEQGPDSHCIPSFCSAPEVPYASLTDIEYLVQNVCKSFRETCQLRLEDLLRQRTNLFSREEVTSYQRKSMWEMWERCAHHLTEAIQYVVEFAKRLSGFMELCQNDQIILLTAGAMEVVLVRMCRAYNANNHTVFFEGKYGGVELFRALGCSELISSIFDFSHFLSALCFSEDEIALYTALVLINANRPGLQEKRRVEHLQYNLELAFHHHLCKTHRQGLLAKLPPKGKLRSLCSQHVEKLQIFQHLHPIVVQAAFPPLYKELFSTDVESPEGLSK
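Compounds are pin-transferred onto Drosophila Schneider cells expressing a copper-inducible Gal4–ROR gamma transactivation domain fusion. After 1 hr, copper sulfate is added to 700 uM final; luciferase is read 20 hr later.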
DT40 TDP1 no CPT: qHTS for Inhibitors of human tyrosyl-DNA phosphodiesterase 1 (TDP1): qHTS in cells in absence of CPT | Potency, µM (highest dose often 46.2 µM), without a hit: top-dose activity change, negative = growth inhibition, hits mostly inhibitors | actives 15% (n = 420,000) | AID 686978, 2013 | DT40 Tdp1-/- hTDP1 cells, no CPT, ATP luminescence, 48 h; note: potency is the fitted concentration of half-maximal effect; nearly all actives have a fitted effect of over 55% in size
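Compound effects on proliferation are scored in DT40 Tdp1-/-;hTDP1 cells in the absence of CPT. ATP levels (CellTiter-Glo luminescence) are recorded after a ≥48 hr, 37 °C incubation.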
TDP1 cell CPT: qHTS for Inhibitors of human tyrosyl-DNA phosphodiesterase 1 (TDP1): qHTS in cells in presence of CPT; actives 12% (n = 420,000); AID 686979, 2013; Potency, µM (series often up to 46.2 µM), for inactives: at the highest dose activity change, negative = growth inhibition, most hits filed as inhibitors; chicken DT40 Tdp1-/-;hTDP1 cells + 20 nM CPT, ATP luminescence, 48 h; note: potency is the fitted concentration of half-maximal effect; nearly all actives have a fitted effect of over 55% in size
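Cell growth measured by CellTiter-Glo luminescence after a minimum 48 h, 37 C compound exposure with 20 nM CPT in Tdp1-knockout DT40 cells stably expressing hTDP1, seeded 400/well; qHTS titration format.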
IL1B secr inh: qHTS for Inhibitors of Inflammasome Signaling: IL-1-beta AlphaLISA Primary Screen; THP-1 LPS/ATP IL-1B secretion, AlphaLISA, 16 h; hits give low values; activity change, % at 57.5 µM; actives 4.7% (n = 360,000); AID 743279, 2014; in the data active = activity change below about -50%; inconclusive = mostly about -30% to -49%
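Secreted IL-1B measured by AlphaLISA bead assay after 16 h compound exposure of THP-1 cells; compounds (final up to 57.5 uM) added 1 h before LPS (250 ng/mL) and ATP (1.25 mM) stimulation; lower signal means less secretion.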
Gal4-VP16 FLuc: VP16 counterscreen qHTS for inhibitors of ROR gamma transcriptional activity; Potency, µM (titrated, usually from 53.6 µM), for the others: at the top dose activity, negative = inhibition, actives largely listed as inhibitors; AID 2546, 2010; actives 3.5% (n = 310,000); Drosophila S2 Gal4-VP16 UAS-luciferase, luminescence, 20 h;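 note: Gal4-VP16 expression switched on by copper sulfate through the metallothionein promoter; potency is the fitted concentration of half-maximal effect; nearly all actives have a fitted effect of over 50% in size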
Numbers without * were called inactive; [ ] = dose if it differs, or a comment. Most compounds without a hit are left out; they make up all but 18% or so of the library. Unless noted, calls come from the whole dose curve; as a rule, active = well fitted curve in the direction sought with a large enough effect; inconclusive = small, poorly fitted or top-dose-only effect, or another doubt; inactive = no such curve, though single readings can be large; an effect the other way counts as inactive or inconclusive. Unless noted, % is set by controls: 0 for no effect and ±100 for the full control effect.

For Cc1cc(C)c(C)c(S(=O)(=O)N2CCC(C(=O)N3CCCC3)CC2)c1C the results were LDHA block -6, DT40 TDP1 no CPT -21%, TDP1 cell CPT -13% and IL1B secr inh 0.
Screening COc1cccc(OC)c1C(=O)OCc1ccc(Br)cc1 returned LDHA block 0.
C=CCn1c(SCC(=O)c2ccc(O)c(O)c2)nnc1-c1cccnc1 was read as LDHA block 1, RORg inh 3%, DT40 TDP1 no CPT 7%, TDP1 cell CPT -16%, IL1B secr inh 28 and Gal4-VP16 FLuc -4%.
CN(C)CC1CCC/C(=C\c2ccc(OC(=O)/C=C/c3ccc(Cl)c(Cl)c3)cc2)C1=O (stereo not drawn) was read as LDHA block 5, DT40 TDP1 no CPT 0.92µM*, TDP1 cell CPT 0.73µM* and IL1B secr inh inconclusive.
COc1ccc(NC(=O)Cn2c(=O)oc3cc(S(=O)(=O)N4CCC(C)CC4)ccc32)c(OC)c1 was read as LDHA block 5, DT40 TDP1 no CPT 8.2µM* and TDP1 cell CPT 21µM*.
`CCOC(=O)C1=C(C)OC(N)=C(C#N)C1c1ccsc1` (stereo not drawn) gave LDHA block 2, RORg inh -27%[10 µM], DT40 TDP1 no CPT -5%, TDP1 cell CPT -7%, IL1B secr inh 9 and Gal4-VP16 FLuc 2%.
`Cc1cccc(C(=O)Nc2ccc3nc(SCC(=O)N4CCc5ccccc54)sc3c2)c1` gave LDHA block -2, DT40 TDP1 no CPT 4.6µM* and TDP1 cell CPT 5.8µM*.
O=C1CC(c2ccccc2)Oc2cc(O)cc(O)c21 (stereo not drawn) was read as LDHA block -3, RORg inh -5%, DT40 TDP1 no CPT -26%, TDP1 cell CPT -20%, IL1B secr inh -4 and Gal4-VP16 FLuc 22%.
For COc1cccc(CNC(=O)c2cccc(OC)c2)c1 the results were LDHA block 3.
Screening COc1ccc(CNCCc2ccc(Cl)cc2)cc1OCc1ccccc1 returned LDHA block -7, RORg inh inconclusive, DT40 TDP1 no CPT 4.6µM*, TDP1 cell CPT 6.5µM*, IL1B secr inh -96* and Gal4-VP16 FLuc -25%[10 µM].
`CCc1ccc(C(=O)COC(=O)C(NC(=O)c2ccccc2C)C(C)C)cc1` (stereo not drawn) gave LDHA block 2.
Screening O=C(Nc1ccccc1C(F)(F)F)N1CC=C(c2c[nH]c3ccccc23)CC1 returned LDHA block -7, DT40 TDP1 no CPT 26µM* and TDP1 cell CPT 21µM*.
For CC(=O)c1ccc(Nc2c3c(nc4ccccc24)CCCC3)cc1 the results were LDHA block -3, RORg inh -18%, DT40 TDP1 no CPT 18µM*, TDP1 cell CPT 15µM*, IL1B secr inh 0 and Gal4-VP16 FLuc -2%.
CCCn1c2ccccc2c2cnn(CC(=O)O)c(=O)c21 was read as LDHA block -2, RORg inh -1%, DT40 TDP1 no CPT -6%, TDP1 cell CPT -3%, IL1B secr inh 3 and Gal4-VP16 FLuc 3%.
`Cc1ccc(OCCCC(=O)Nc2ccc(Cl)c(S(=O)(=O)N3CCOCC3)c2)cc1` gave LDHA block 2, DT40 TDP1 no CPT 18µM*, TDP1 cell CPT inconclusive and IL1B secr inh inconclusive.
For Cc1ccc(-c2noc(-c3ccc(N4CCOCC4)c([N+](=O)[O-])c3)n2)cc1 the results were LDHA block -6, DT40 TDP1 no CPT 21µM* and TDP1 cell CPT -14%.
Screening CCNC(C(=O)OCC)c1ccc(Cl)cc1 (stereo not drawn) returned LDHA block 3.
`C=CCn1c(OCc2ccccc2)n[nH]c1=S` gave LDHA block -9, RORg inh 4µM*, DT40 TDP1 no CPT -23%, TDP1 cell CPT 5%, IL1B secr inh 22 and Gal4-VP16 FLuc 18µM*.
For COc1cc(CN2CCCC(CO)(Cc3ccccc3)C2)ccc1O (stereo not drawn) the results were LDHA block 2, RORg inh inconclusive, DT40 TDP1 no CPT -11%, TDP1 cell CPT -5%, IL1B secr inh -8 and Gal4-VP16 FLuc -11%.
Screening Cc1nc(-c2cc3ccc(OCC(=O)NCC(C)C)cc3oc2=O)cs1 returned LDHA block -4.
`Nc1c(N(Cc2ccco2)C(=O)COc2ccc(Cl)cc2)c(=O)[nH]c(=O)n1Cc1ccccc1` gave LDHA block -9, DT40 TDP1 no CPT -3%, TDP1 cell CPT 1% and IL1B secr inh 1.
`O=C(CCc1cn(Cc2ccc(F)cc2)c2ccccc12)NCCc1cccs1` gave LDHA block 10.
CC(OC(=O)/C=C/c1cccc2ccccc12)C(=O)NC(N)=O (stereo not drawn) was read as LDHA block -1.
For O=c1c2c(-c3ccccc3)csc2ncn1/N=C/c1cn(-c2ccccc2)nc1-c1cccs1 the results were LDHA block -3.
Screening COc1cccc(NC(=O)C2CCN(S(=O)(=O)c3ccc(N4CCCC4=O)cc3)CC2)c1 returned LDHA block -8, DT40 TDP1 no CPT inconclusive, TDP1 cell CPT 15µM* and IL1B secr inh 18.
For NC(=O)COc1ccccc1/C=C1/SC(=O)N(CC(=O)N2CCc3ccccc3C2)C1=O the results were LDHA block 2, RORg inh inconclusive, DT40 TDP1 no CPT 18µM*, TDP1 cell CPT 21µM*, IL1B secr inh -19 and Gal4-VP16 FLuc 14%.
For Cc1ccc(S(=O)(=O)N(CC(=O)N2CCc3ccccc3C2)Cc2ccc(Cl)cc2)cc1 the results were LDHA block 14.
`COCCNC(=O)/C(C#N)=C/c1c(N2CCN(c3ccccc3)CC2)nc2ccccn2c1=O` gave LDHA block -3, RORg inh 20%, DT40 TDP1 no CPT 18µM*, TDP1 cell CPT -30%, IL1B secr inh -3 and Gal4-VP16 FLuc -4%.
For Cc1cccn2c(=O)c(C(=O)NCc3ccccc3Cl)c(O)nc12 the results were LDHA block -1, DT40 TDP1 no CPT 23µM* and TDP1 cell CPT 16µM*.
Clc1ccc2nc(C3CCCCC3)c(Cc3ccccc3)n2c1 was read as LDHA block -4, DT40 TDP1 no CPT -28%, TDP1 cell CPT -7% and IL1B secr inh 28.
